# Test results published in PubChem BioAssay AID1159580 (chemical genetic matrix, 2015).
# Values joined by “and” are separate entries in the source; they are usually repeats but may differ in a detail not shown here. Identical values can stand only once. Hit rate of the full screen: of about 5,500 compounds, about 2,000 (36%) were called active. Another 18% or so got no clear call; they are omitted. No stated cut-off is given here; in the data, active means normalized growth mostly below about 0.91 (no sharp cut-off); inconclusive means no clear call, values can overlap the other calls; inactive means mostly above about 0.92. Some of the results follow.
# Assay: chemical genetic growth profiling, strain panel (AID 1159580);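 further: tested at 20 µM; growth read once vehicle control cultures reached saturation at 30 °C; 1 = growth at the plate median or of vehicle wells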
# Settings: S. cerevisiae deletion strains, growth OD
smiles,measurement,setting,value
COC(=O)C1=C(C)NC(C)=C(C(=O)OC)C1c1ccccc1[N+](=O)[O-],normalized growth,"locus YAL021C, strain ccr4, stronger effect = lower value",0.829 (active)
same,normalized growth,"locus YAL026C, strain drs2, stronger effect = lower value",0.812 (active)
same,normalized growth,"locus YAL030W, strain snc1, stronger effect = lower value",0.896 (active)
same,normalized growth,"locus YAL040C, strain CLN3, stronger effect = lower value",0.993 (inactive)
same,normalized growth,"locus YBL061C, strain skt5, stronger effect = lower value",0.9 (active)
same,normalized growth,"locus YBR009C, strain hhf1, stronger effect = lower value",0.863 (active)
same,normalized growth,"locus YBR021W, strain FUR4, stronger effect = lower value",0.996 (inactive)
same,normalized growth,"locus YBR023C, strain chs3, stronger effect = lower value",0.91 (active)
same,normalized growth,"locus YBR171W, strain sec66, stronger effect = lower value",0.975 (inactive)
same,normalized growth,"locus YBR229C, strain ROT2, stronger effect = lower value",0.998 (inactive)
same,normalized growth,"locus YBR231C, strain swc5, stronger effect = lower value",0.836 (active)
same,normalized growth,"locus YBR279W, strain paf1, stronger effect = lower value",0.887 (active)
same,normalized growth,"locus YCL011C, strain gbp2, stronger effect = lower value",0.907 (active)
same,normalized growth,"locus YCL016C, strain dcc1, stronger effect = lower value",0.943 (inactive)
same,normalized growth,"locus YCL029C, strain bik1, stronger effect = lower value",0.97 (inactive)
same,normalized growth,"locus YCL061C, strain MRC1 (second series), stronger effect = lower value",0.829 (active)
same,normalized growth,"locus YCL061C, strain MRC1, stronger effect = lower value",0.933 (inactive)
same,normalized growth,"locus YCL069W, strain vba3, stronger effect = lower value",0.947 (inactive)
same,normalized growth,"locus YCR088W, strain abp1, stronger effect = lower value",0.955 (inactive)
same,normalized growth,"locus YDL005C, strain med2, stronger effect = lower value",0.974 (inactive)
same,normalized growth,"locus YDL035C, strain GPR1, stronger effect = lower value",0.725 (active)
same,normalized growth,"locus YDL040C, strain nat1, stronger effect = lower value",0.98 (inactive)
same,normalized growth,"locus YDL074C, strain BRE1, stronger effect = lower value",0.905 (inactive)
same,normalized growth,"locus YDL101C, strain DUN1, stronger effect = lower value",1.01 (inactive)
same,normalized growth,"locus YDL134C, strain PPH21, stronger effect = lower value",0.783 (active)
same,normalized growth,"locus YDL185W, strain tfp1, stronger effect = lower value",0.938 (inactive)
same,normalized growth,"locus YDL192W, strain arf1, stronger effect = lower value",0.85 (active)
same,normalized growth,"locus YDR001C, strain nth1, stronger effect = lower value",0.975 (inactive)
same,normalized growth,"locus YDR069C, strain doa4, stronger effect = lower value",0.719 (active)
same,normalized growth,"locus YDR101C, strain arx1, stronger effect = lower value",0.963 (inactive)
same,normalized growth,"locus YDR137W, strain rgp1, stronger effect = lower value",0.953 (inactive)
same,normalized growth,"locus YDR159W, strain sac3, stronger effect = lower value",0.918 (inactive)
same,normalized growth,"locus YDR162C, strain NBP2, stronger effect = lower value",0.388 (active)
same,normalized growth,"locus YDR195W, strain ref2",0.999 (inactive)
same,normalized growth,"locus YDR297W, strain sur2, stronger effect = lower value",0.854 (active)
same,normalized growth,"locus YDR318W, strain mcm21, stronger effect = lower value",0.827 (active)
same,normalized growth,"locus YDR334W, strain swr1, stronger effect = lower value",0.904 (inactive)
same,normalized growth,"locus YDR335W, strain msn5, stronger effect = lower value",0.969 (inactive)
same,normalized growth,"locus YDR363W, strain ESC2, stronger effect = lower value",0.992 (inactive)
same,normalized growth,"locus YDR388W, stronger effect = lower value",0.933 (inactive)
same,normalized growth,"locus YDR392W, strain spt3, stronger effect = lower value",0.73 (active)
same,normalized growth,"locus YDR502C, strain sam2, stronger effect = lower value",0.876 (active)
same,normalized growth,"locus YEL003W, strain gim4, stronger effect = lower value",0.895 (active)
same,normalized growth,"locus YEL037C, strain rad23, stronger effect = lower value",0.934 (inactive)
same,normalized growth,"locus YEL061C, strain CIN8 (second series), stronger effect = lower value",0.966 (inactive)
same,normalized growth,"locus YEL061C, strain CIN8, stronger effect = lower value",0.918 (active)
same,normalized growth,"locus YER002W, strain NOP16, stronger effect = lower value",1 (inactive)
same,normalized growth,"locus YER015W, strain faa2, stronger effect = lower value",0.828 (active)
same,normalized growth,"locus YER016W, strain bim1, stronger effect = lower value",0.944 (inactive)
same,normalized growth,"locus YER110C, stronger effect = lower value",1 (inactive)
same,normalized growth,"locus YER111C, strain swi4, stronger effect = lower value",0.94 (inactive)
same,normalized growth,"locus YER155C, strain BEM2 (second series), stronger effect = lower value",0.987 (inactive)
same,normalized growth,"locus YER155C, strain BEM2, stronger effect = lower value",1.01 (inactive)
same,normalized growth,"locus YER167W, strain BCK2, stronger effect = lower value",0.894 (active)
same,normalized growth,"locus YFR010W, strain ubp6, stronger effect = lower value",0.864 (active)
same,normalized growth,"locus YGL078C, strain dbp3, stronger effect = lower value",0.978 (inactive)
same,normalized growth,"locus YGL086W, strain mad1, stronger effect = lower value",0.799 (active)
same,normalized growth,"locus YGL167C, strain pmr1, stronger effect = lower value",0.916 (inactive)
same,normalized growth,"locus YGL173C, strain kem1, stronger effect = lower value",0.729 (active)
same,normalized growth,"locus YGL227W, strain vid30, stronger effect = lower value",0.988 (inactive)
same,normalized growth,"locus YGL240W, strain doc1, stronger effect = lower value",0.96 (inactive)
same,normalized growth,"locus YGL248W, strain PDE1, stronger effect = lower value",0.787 (active)
same,normalized growth,"locus YGL253W, strain hxk2, stronger effect = lower value",0.878 (active)
same,normalized growth,"locus YGR078C, strain PAC10, stronger effect = lower value",0.991 (inactive)
same,normalized growth,"locus YGR135W, strain pre9, stronger effect = lower value",0.799 (active)
same,normalized growth,"locus YGR252W, strain gcn5, stronger effect = lower value",0.997 (inactive)
same,normalized growth,"locus YHR013C, strain ard1, stronger effect = lower value",0.83 (active)
same,normalized growth,"locus YHR027C, strain rpn1, stronger effect = lower value",0.734 (active)
same,normalized growth,"locus YHR030C, strain SLT2, stronger effect = lower value",0.891 (active) and 0.969 (inactive)
same,normalized growth,"locus YHR079C, strain IRE1 (second series), stronger effect = lower value",0.957 (inactive)
same,normalized growth,"locus YHR079C, strain IRE1, stronger effect = lower value",0.956 (inactive)
same,normalized growth,"locus YHR094C, strain hxt1, stronger effect = lower value",0.974 (inactive)
same,normalized growth,"locus YHR129C, strain ARP1, stronger effect = lower value",0.903 (active)
same,normalized growth,"locus YHR142W, strain chs7, stronger effect = lower value",0.894 (inactive)
same,normalized growth,"locus YHR200W, strain rpn10, stronger effect = lower value",0.88 (active)
same,normalized growth,"locus YIL066C, strain RNR3, stronger effect = lower value",0.609 (active)
same,normalized growth,"locus YIL073C, strain SPO22, stronger effect = lower value",0.319 (active)
same,normalized growth,"locus YIL125W, strain kgd1, stronger effect = lower value",0.948 (inactive)
same,normalized growth,"locus YIR030C, strain dcg1, stronger effect = lower value",0.992 (inactive)
same,normalized growth,"locus YJL092W, strain hpr5, stronger effect = lower value",0.945 (inactive)
same,normalized growth,"locus YJL095W, strain BCK1 (second series), stronger effect = lower value",0.933 (inactive)
same,normalized growth,"locus YJL095W, strain BCK1, stronger effect = lower value",1 (inactive) and 0.958 (inactive)
same,normalized growth,"locus YJL115W, strain asf1, stronger effect = lower value",0.969 (inactive)
same,normalized growth,"locus YJL129C, strain trk1, stronger effect = lower value",0.89 (inactive)
same,normalized growth,"locus YJL134W, strain LCB3, stronger effect = lower value",0.963 (inactive)
same,normalized growth,"locus YJL154C, strain vps35, stronger effect = lower value",0.962 (inactive)
same,normalized growth,"locus YJL164C, strain tpk1, stronger effect = lower value",0.743 (active)
same,normalized growth,"locus YJL166W, strain qcr8, stronger effect = lower value",0.825 (active)
same,normalized growth,"locus YJL168C, strain set2, stronger effect = lower value",0.952 (inactive)
same,normalized growth,"locus YJL187C, strain SWE1 (second series), stronger effect = lower value",0.99 (inactive)
same,normalized growth,"locus YJL187C, strain SWE1, stronger effect = lower value",0.901 (active)
same,normalized growth,"locus YJR043C, strain POL32, stronger effect = lower value",0.752 (active)
same,normalized growth,"locus YJR066W, strain TOR1, stronger effect = lower value",0.924 (inactive)
same,normalized growth,"locus YJR075W, strain HOC1, stronger effect = lower value",0.822 (active) and 0.894 (active)
